Assay [1] is described as follows: qHTS assay to identify aromatase inhibitors - cell viability counter screen (AID 743084).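 Note: cells stimulated with testosterone during compound exposure; nearly all actives have a fitted effect of over 55% in size.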 Note: potency is the fitted concentration of half-maximal effect.
The nature of assay [2]: qHTS assay to identify small molecule that activate the aryl hydrocarbon receptor (AhR) signaling pathway - cell viability counter screen (AID 743086). Note: nearly all actives have a fitted effect of over 45% in size. Note: potency is the fitted concentration of half-maximal effect. The method in brief: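 Cytotoxicity counter screen: CellTiter-Fluor signal (30 min, 37 C) in 4000 HepG2 cells/well carrying the DRE-luciferase reporter, following 24 h compound exposure at 37 C.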
A general note: In qHTS, concentration-response curves come from the screen itself.

Assay [3] deals with Peroxisome proliferator-activated receptor gamma (Homo sapiens) (UniProt P37231). Nature of the assay: qHTS assay to identify small molecule agonists of the peroxisome proliferator-activated receptor gamma (PPARg) signaling pathway (AID 743094; active = well fitted activation curve with a large enough effect in the signal ratio in the repeat runs, not every such curve was filed as active; the % refers to the signal ratio). The method in brief: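 Cells from the PPARg UAS-bla HEK293H line are plated and incubated 5 h at 37C. Compounds in DMSO are pinned in and left 17 h at 37C. LiveBLAzer B/G substrate is then added for 1 h at room temperature before fluorescence is measured.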
Chain of Peroxisome proliferator-activated receptor gamma (Homo sapiens) (P37231 whole entry, looked up): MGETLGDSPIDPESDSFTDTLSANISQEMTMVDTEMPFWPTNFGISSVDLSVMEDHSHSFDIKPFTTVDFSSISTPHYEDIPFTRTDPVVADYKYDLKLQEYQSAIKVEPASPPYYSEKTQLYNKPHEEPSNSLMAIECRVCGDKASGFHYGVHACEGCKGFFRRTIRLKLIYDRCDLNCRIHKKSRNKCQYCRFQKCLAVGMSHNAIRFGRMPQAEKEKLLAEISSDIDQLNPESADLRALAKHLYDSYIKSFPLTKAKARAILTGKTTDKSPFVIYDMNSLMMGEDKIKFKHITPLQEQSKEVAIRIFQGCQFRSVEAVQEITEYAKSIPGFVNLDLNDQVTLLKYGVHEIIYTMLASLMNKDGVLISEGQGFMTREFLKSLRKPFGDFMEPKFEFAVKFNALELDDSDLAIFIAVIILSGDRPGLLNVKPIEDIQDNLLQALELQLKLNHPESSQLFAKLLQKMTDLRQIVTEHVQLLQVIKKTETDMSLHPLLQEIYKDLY

Assay [4] can be described thus: qHTS assay to identify small molecule antagonists of the peroxisome proliferator-activated receptor gamma (PPARg) signaling pathway - cell viability counter screen (AID 743194). Note: nearly all actives have a fitted effect of over 55% in size. The gist of the method: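 Viability was measured as CellTiter-Glo luminescence in GeneBLAzer PPARg UAS-bla HEK293H cells. These cells had been exposed 17 h at 37 C to compounds together with rosiglitazone at 50 nM final, with the beta-lactamase readout taken in the same wells.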

Assay [5] can be described thus: qHTS assay for small molecule agonists of the antioxidant response element (ARE) signaling pathway - cell viability counter screen (AID 743203; calls by dose curve; note: nearly all actives have a fitted effect of over 55% in size). The method in brief:
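Cytotoxicity was tested in parallel with the ARE reporter screen. ARE-bla HepG2 cells were exposed to compounds for 16 hrs, and viability was taken from CellTiter-Glo luminescence.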

Assay [6] in a line: qHTS assay for small molecule activators of the heat shock response signaling pathway - cell viability counter screen (AID 743209). Note: nearly all actives have a fitted effect of over 50% in size. The method in brief:
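Cytotoxicity counter screen run in parallel with the HSE beta-lactamase reporter, using the same wells. HeLa HSE-bla cells received compound for 5 h at 37 C; ATP-based CellTiter-Glo luminescence was measured after 30 min at room temperature.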

Assay [7] in a line: qHTS assay for small molecule activators of the heat shock response signaling pathway (AID 743210; active = well fitted activation curve with a large enough effect in the signal ratio in the repeat runs, with a control signal flat, not every such curve was filed as active; the % refers to the signal ratio;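 note: HeLa cells with beta-lactamase reporter driven by heat shock elements; series mostly up to about 63 µM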). The gist of the method: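 Fluorescence from a cleaved B/G FRET substrate (2.5 h, room temp) reports HSE-driven beta-lactamase in HeLa cells treated 5 h at 37 C with DMSO-dissolved compounds.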
The nature of assay [8]: qHTS assay to identify small molecule agonists of the peroxisome proliferator-activated receptor delta (PPARd) signaling pathway - cell viability counter screen (AID 743211). Note: nearly all actives have a fitted effect of over 55% in size. The gist of the method: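 Read-out: CellTiter-Glo luminescence, 30 min RT, measured in the same wells as the beta-lactamase reporter. Cells: GeneBLAzer PPAR delta UAS-bla HEK293H, 3000 cells/well, compound exposure 17 h at 37C.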

Assay [9] addresses Peroxisome proliferator-activated receptor delta (Homo sapiens) (UniProt Q03181). Put plainly: qHTS assay to identify small molecule agonists of the peroxisome proliferator-activated receptor delta (PPARd) signaling pathway (AID 743212; calls by dose curve). The gist of the method:
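Steps: seed PPARd-bla HEK293H cells; incubate 5 h, 37 C, 5% CO2; add compounds in DMSO; incubate, 37 C; add LiveBLAzer B/G FRET substrate; hold 2 h at room temperature; measure fluorescence.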

The nature of assay [10]: qHTS assay to identify small molecule antagonists of the peroxisome proliferator-activated receptor delta (PPARd) signaling pathway - cell viability counter screen (AID 743213). Note: nearly all actives have a fitted effect of over 50% in size. The gist of the method: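 Luminescence from CellTiter-Glo, added after the bla read and incubated 30 min at room temperature, gives viability of HEK293H PPARd-bla cells exposed to compounds for 17 h at 37 C with 300 nM L165041.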

Assay [11] deals with Peroxisome proliferator-activated receptor delta (Homo sapiens) (UniProt Q03181). Put plainly: qHTS assay to identify small molecule antagonists of the peroxisome proliferator-activated receptor delta (PPARd) signaling pathway (AID 743215; active = well fitted inhibition curve with a large enough effect in the signal ratio in the repeat runs, not every such curve was filed as active; the % refers to the signal ratio;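 note: cells stimulated with agonist L165041 at 300 nM final during compound exposure; series mostly up to about 62 µM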). The method in brief:
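Cells: HEK293H with a UAS-driven beta-lactamase reporter responsive to PPARd. Compounds were co-added with L165041 (300 nM, final) and incubated 17 h at 37 C before a 2 h room-temperature FRET substrate step and fluorescence reading.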

Assay [12] addresses Bile acid receptor (Homo sapiens) (UniProt Q96RI1). Nature of the assay: qHTS assay to identify small molecule antagonists of the farnesoid-X-receptor (FXR) signaling pathway (AID 743217; active = well fitted inhibition curve with a large enough effect in the signal ratio in the repeat runs, not every such curve was filed as active; the % refers to the signal ratio). The method in brief: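 Cells carrying a UAS-driven beta-lactamase reporter (GeneBLAzer FXR-UAS-bla HEK 293T) were plated and rested 5 h at 37 °C. Compounds in DMSO were added alongside chenodeoxycholic acid agonist at 50 uM final and left 16 h at 37 °C before FRET substrate readout.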

Assay [13] can be described thus: qHTS assay to identify small molecule agonists of the farnesoid-X-receptor (FXR) signaling pathway - cell viability counter screen (AID 743218). Note: nearly all actives have a fitted effect of over 45% in size. The gist of the method: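 Cells were seeded, left 5 h at 37 C and 5% CO2, then dosed with compound in DMSO for 16 h. After the beta-lactamase FRET read, CellTiter-Glo was added and luminescence measured 30 min later.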

For assay [14], the target named is Bile acid receptor (Homo sapiens) (UniProt Q96RI1). Put plainly: qHTS assay to identify small molecule agonists of the farnesoid-X-receptor (FXR) signaling pathway (AID 743220; active = well fitted activation curve with a large enough effect in the signal ratio in the repeat runs, not every such curve was filed as active; the % refers to the signal ratio). The method in brief:
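FXR-UAS-bla HEK 293T cells carrying a UAS-driven beta-lactamase reporter were plated for 5 h at 37C/5% CO2, then exposed to DMSO-dissolved Tox21 10K compounds for 16 h at 37C. A LiveBLAzer B/G FRET substrate was loaded for 2 h at room temperature before fluorescence reading.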

Assay [15] in a line: qHTS assay to identify small molecule antagonists of the farnesoid-X-receptor (FXR) signaling pathway - cell viability counter screen (AID 743221; active = well fitted cell-killing curve with a large enough effect in the repeat runs, not every such curve was filed as active; note: nearly all actives have a fitted effect of over 50% in size). The method in brief:
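HEK 293T FXR-bla cells, 5 h pre-incubation; compound + CDCA 50 uM final, 16 h, 37 C; beta-lactamase FRET read first, then CellTiter-Glo luminescence, 30 min RT.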

Assay [16] deals with Vitamin D3 receptor (Homo sapiens) (UniProt P11473). Nature of the assay: qHTS assay to identify small molecule agonists of the vitamin D receptor (VDR) signaling pathway (AID 743222; calls by dose curve). The gist of the method: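 Cells carrying a VDR-driven beta-lactamase reporter are seeded at 2,000 per well and rested 4 h. Compounds in DMSO are added for 16 h at 37C, and FRET substrate fluorescence is measured after 2 h at room temperature.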
Chain of Vitamin D3 receptor (Homo sapiens) (P11473 whole entry, looked up): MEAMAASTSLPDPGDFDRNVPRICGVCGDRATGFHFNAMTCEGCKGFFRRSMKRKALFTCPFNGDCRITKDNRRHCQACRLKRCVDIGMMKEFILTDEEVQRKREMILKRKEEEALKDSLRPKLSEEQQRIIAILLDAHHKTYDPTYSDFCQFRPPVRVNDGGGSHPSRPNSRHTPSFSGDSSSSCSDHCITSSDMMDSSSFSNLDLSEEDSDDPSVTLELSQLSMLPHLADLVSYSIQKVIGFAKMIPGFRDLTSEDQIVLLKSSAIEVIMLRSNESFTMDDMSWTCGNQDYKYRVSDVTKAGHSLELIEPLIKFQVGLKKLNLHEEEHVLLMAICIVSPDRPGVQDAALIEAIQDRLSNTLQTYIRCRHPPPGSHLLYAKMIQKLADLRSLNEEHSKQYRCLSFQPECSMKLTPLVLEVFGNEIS

Assay [17] shares this target. Nature of the assay: qHTS assay to identify small molecule antagonists of the vitamin D receptor (VDR) signaling pathway (AID 743223; active = well fitted inhibition curve with a large enough effect in the signal ratio in the repeat runs, not every such curve was filed as active; the % refers to the signal ratio). The method in brief: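 Beta-lactamase reporter read-out: FRET substrate fluorescence after 2 h at room temperature, following 16 h exposure of VDR-bla cells to test compound plus 3 nM (final) 1alpha,25-dihydroxyvitamin D3 agonist at 37C.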

The nature of assay [18]: qHTS assay for small molecule agonists of the antioxidant response element (ARE) signaling pathway (AID 743202; active = well fitted activation curve with a large enough effect in the signal ratio in the repeat runs, not every such curve was filed as active; the % refers to the signal ratio; note: potency is the fitted concentration of half-maximal effect). The gist of the method: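 Beta-lactamase reporter activity, read as fluorescence intensity, reflects ARE/Nrf2 pathway induction in HepG2 cells after 16 h compound exposure at 37 C; substrate loading was 2 h at room temperature.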
For assay [19], the target named is Peroxisome proliferator-activated receptor gamma (Homo sapiens) (UniProt P37231). Nature of the assay: qHTS assay to identify small molecule antagonists of the peroxisome proliferator-activated receptor gamma (PPARg) signaling pathway (AID 743191; calls by dose curve; note: series mostly up to about 63 µM; nearly all actives have a fitted effect of over 30% in size). The method in brief:
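Beta-lactamase reporter under UAS control in HEK293H PPARg-bla cells; compound treatment 17 h at 37C. Read-out: fluorescence intensity after 1 h room-temperature incubation with LiveBLAzer B/G FRET substrate.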

Each structure is given as a SMILES string. Results filed as inconclusive are left out. Active and inactive are the calls of the source. Unless noted, calls come from the whole dose curve; as a rule, active = well fitted curve in the direction sought with a large enough effect in the repeat runs; inconclusive = weak or mixed curves; inactive = no such curve, though single readings can be large; an effect the other way counts as inactive or inconclusive.

Chain of Peroxisome proliferator-activated receptor delta (Homo sapiens) (Q03181 whole entry, looked up): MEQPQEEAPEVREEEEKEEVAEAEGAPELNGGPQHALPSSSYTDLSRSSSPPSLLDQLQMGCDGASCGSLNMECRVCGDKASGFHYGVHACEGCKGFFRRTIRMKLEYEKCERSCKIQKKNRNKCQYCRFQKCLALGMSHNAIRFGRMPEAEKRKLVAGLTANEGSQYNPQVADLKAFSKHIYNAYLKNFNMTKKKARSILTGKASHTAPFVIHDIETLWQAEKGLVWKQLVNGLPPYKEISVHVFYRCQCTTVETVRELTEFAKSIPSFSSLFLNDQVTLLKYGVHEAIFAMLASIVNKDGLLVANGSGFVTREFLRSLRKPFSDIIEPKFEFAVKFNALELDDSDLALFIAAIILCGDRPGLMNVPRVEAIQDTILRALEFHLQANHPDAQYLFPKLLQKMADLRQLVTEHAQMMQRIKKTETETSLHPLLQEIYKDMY
Chain of Bile acid receptor (Homo sapiens) (Q96RI1 whole entry, looked up): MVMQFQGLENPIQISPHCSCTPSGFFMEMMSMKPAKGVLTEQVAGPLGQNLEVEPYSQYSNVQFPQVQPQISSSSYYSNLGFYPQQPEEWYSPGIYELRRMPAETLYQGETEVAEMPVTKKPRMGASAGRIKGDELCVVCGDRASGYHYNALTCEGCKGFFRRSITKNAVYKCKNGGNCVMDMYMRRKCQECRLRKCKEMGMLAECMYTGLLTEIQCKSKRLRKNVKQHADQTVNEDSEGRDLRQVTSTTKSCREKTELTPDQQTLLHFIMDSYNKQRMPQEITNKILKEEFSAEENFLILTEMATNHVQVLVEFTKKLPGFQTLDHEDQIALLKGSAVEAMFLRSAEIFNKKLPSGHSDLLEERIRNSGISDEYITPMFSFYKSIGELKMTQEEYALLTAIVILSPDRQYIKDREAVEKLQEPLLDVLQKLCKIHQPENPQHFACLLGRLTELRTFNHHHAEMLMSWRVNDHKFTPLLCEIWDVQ

Turning to `Oc1ccc(Oc2ccccc2)cc1`, the Potency result in [1], in assay [2], in assay [3], in [4], in assay [5] and in assay [8] was “inactive” in each case. In addition, the Potency result in assay [9], in assay [10], in [13] and in assay [15] was “inactive” in each case. The outcome in [6], in assay [7], in [11], in [12], in [14] and in [16] was inactive. Besides, the compound was called inactive in assay [17].
As to `CCCCOc1ccc(N)cc1`, the Potency result in assay [1], in [2], in [3], in assay [4], in assay [18] and in assay [5] was “inactive” each time. The Potency entry in [8], in assay [10] and in assay [15] was “inactive” throughout. In addition, the result in assay [6], in assay [7], in assay [11], in [12], in assay [14] and in assay [16] was inactive. Also, the result in assay [17] was inactive.
For `CCC(=O)O[C@@H]1C[C@H]2CC[C@]1(C)C2(C)C`, the Potency result in [1], in assay [2], in assay [3], in assay [4], in assay [5] and in [8] was “inactive” each time. Besides, the Potency result in assay [9], in assay [10] and in [15] was “inactive” in each case. The compound was called inactive in assay [6], in [7], in assay [11] and in assay [16].
Regarding `Clc1cccc(C(c2ccc3nc[nH]c3c2)n2ccnc2)c1` (centres undefined), the Potency entry in [1], in assay [2], in assay [3], in assay [4], in [5] and in assay [9] was “inactive” throughout. The Potency entry in assay [10], in assay [13] and in assay [15] was “inactive” throughout. Also, the outcome in [6], in [7], in [11], in [12], in assay [14] and in assay [16] was inactive. The call in assay [17] was inactive.
Consider `CC1(COc2ccc(CC3SC(=O)NC3=O)cc2)CCCCC1` (centres undefined), for which the Potency entry in assay [1], in assay [2], in assay [4], in [8], in assay [10] and in assay [13] was “inactive” in each case. Also, the Potency entry in assay [15] is “inactive”. Moreover, the compound was called inactive in assay [6], in assay [7] and in assay [12].
Regarding `COc1cc(CNC(=O)CCCC/C=C/C(C)C)ccc1O`, the Potency entry in [1], in assay [2], in [3], in [4], in assay [5] and in [8] was “inactive” in each case. Moreover, the Potency entry in [10], in [13] and in [15] was “inactive” each time. Also, the result in assay [6], in [7], in assay [11], in assay [14] and in assay [17] was inactive.
Regarding `O=C1c2ccccc2C(=O)C1c1ccc2cc(S(=O)(=O)O)cc(S(=O)(=O)O)c2n1`, the Potency in assay [1] was 29.5 µM (active); in assay [2], 33.1 µM (active); in assay [18], 5.25 µM (active). The Potency entry in assay [3], in [4], in assay [5], in assay [8], in [9] and in [10] was “inactive” each time. Moreover, the Potency result in assay [15] was “inactive”. In addition, the result in [6], in assay [7] and in [11] was inactive.
In the case of `c1ccc(CN(Cc2ccccc2)Cc2ccccc2)cc1`, the Potency entry in assay [1], in assay [2], in [3], in [5], in [10] and in assay [13] was “inactive” in each case. The result in assay [6], in [7], in [16] and in [17] was inactive.
Take `CC(C)(C(=O)O)c1ccc(C(O)CCCN2CCC(C(O)(c3ccccc3)c3ccccc3)CC2)cc1` (centres undefined): the Potency entry in [1], in assay [2], in [3], in assay [19], in assay [5] and in assay [8] was “inactive” each time. Also, the Potency result in assay [10], in assay [13] and in assay [15] was “inactive” in each case. Also, the compound was called inactive in assay [6], in assay [7] and in [16].
Consider `Nc1ccc(F)cc1F`, for which the Potency entry in assay [1], in assay [2], in [3], in [19], in assay [18] and in [5] was “inactive” in each case. Moreover, the Potency entry in assay [9], in [10] and in [13] was “inactive” each time. Besides, the call in assay [6], in assay [7], in assay [16] and in assay [17] was inactive.

The values are drawn from PubChem BioAssay (Tox21).
